Screens: PubChem, several laboratories
S1P4 antagonist – S1P4 receptor antagonists, primary screen, cell-based | inhibition, % at 4.98 µM | S1P4-expressing cells, antagonist mode, reporter read-out | hit rate 0.26% among 220,000; in the data active = inhibition above about 29%
S1P3 antagonist – S1P3 receptor antagonists, primary screen, cell-based. hit rate 0.27% among 170,000. AID 485, 2006. Sphingosine 1-phosphate receptor 3 (Homo sapiens), Q99500. CHO S1P3 NFAT-BLA reporter, FRET fluorescence, antagonist mode. inhibition, % at 4.98 µM;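 active = inhibition above the plate cutoff, the mean inhibition of test wells on that plate plus 3 SD, cut at about 28% in these data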;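 also: cells challenged with S1P at its EC80 of 0.8 µM; blue over green emission ratio from cleaved BLA substrate after 4 h stimulation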
Target sequence (Q99500 whole entry, looked up): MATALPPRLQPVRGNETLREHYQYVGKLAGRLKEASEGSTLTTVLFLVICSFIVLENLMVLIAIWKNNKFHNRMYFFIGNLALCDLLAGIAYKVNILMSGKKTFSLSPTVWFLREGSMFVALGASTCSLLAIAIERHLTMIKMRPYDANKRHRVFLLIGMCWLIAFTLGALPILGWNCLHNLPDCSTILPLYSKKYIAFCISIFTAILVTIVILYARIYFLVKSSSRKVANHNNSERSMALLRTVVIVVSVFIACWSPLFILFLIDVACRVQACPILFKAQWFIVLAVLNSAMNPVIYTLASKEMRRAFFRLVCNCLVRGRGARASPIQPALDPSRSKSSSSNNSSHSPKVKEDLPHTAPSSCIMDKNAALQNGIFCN
HSF1 activator – HSF-1 activators, primary screen, NIH3T3-HGL cells, MG132 stress, luminescence, single point; hit rate 1.7% among 300,000; AID 504408, 2011; NIH3T3-HGL HSF-1 luciferase reporter, 8 h; 100% = twice DMSO control signal; activation, % at 9 µM;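 active = mean replicate activation of at least 50% with a set share of replicates each reaching 50%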
S1P4 agonist – S1P4 receptor agonists, primary screen, cell-based. Sphingosine 1-phosphate receptor 4 (Homo sapiens), O95977. S1P4-expressing cell line, agonist reporter assay. activation, % at 4.98 µM. hit rate 0.35% among 220,000. AID 1509, 2009; in the data active = activation above about 11%
HSF1 inh – HSF1 inhibitors in luciferase reporter cells, primary screen, cell-based, NIH3T3, luminescence; NIH3T3-HGL HSE-luciferase, MG132-induced, luminescence 8 h; hits give low values; hit rate 0.77% among 300,000; activity change, negative = inhibition, % at 7.5 µM (by protocol);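 active = more than half of replicate wells show activity change below -50%, luminescence cut by over half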;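 also: luciferase reports HSF-1 transcriptional activity via heat shock element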
Hsp70 act – Hsp70 transcriptional activators, primary screen, cell-based, HeLa, Hsp70 promoter luciferase, luminescence, 10 µM; HeLa Hsp70 promoter luciferase reporter; scaled: vehicle 0, proteasome-inhibitor control 100%; activation, % at 10 µM; hit rate 0.04% among 200,000;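 active = activation above the mean across all tested compounds plus 3 SD, cutoff set per campaign, cut at about 5.5% in these data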
Hsp70 act DR – Hsp70 transcriptional activators, dose response, cell-based, HeLa, Hsp70 promoter luciferase, luminescence, triplicate | shares compounds with Hsp70 act | HeLa hsp70.1pr-luc reporter | calls only at 99 µM | hit rate 10% among 70;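 active = over 50% activation at some tested dose; inactive = under 50% activation at every tested dose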
S1P4 agonist cf – S1P4 receptor agonists, retest, confirmation, cell-based, high throughput | S1P4 agonist cell-based reporter assay | activation, % at 4.98 µM | shares compounds with S1P4 agonist | hit rate 7% among 740; in the data active = activation above about 12%
S1P1 ag – S1P1 receptor agonists, human, counter-screen for S1P4 agonist project, cell-based. shares compounds with S1P4 agonist. S1P1 agonist cell-based assay, activation. activation, % at 4.98 µM. hit rate 4% among 740. AID 1563, 2009; in the data active = activation above about 21%
S1P4 antag cf – S1P4 receptor antagonists, human, confirmation, cell-based; shares compounds with S1P4 antagonist; S1P4-expressing cell line, antagonist mode, reporter read-out; inhibition, % at 4.98 µM; hit rate 71% among 520; AID 1524, 2009; in the data active = inhibition above about 30%
S1P1 antag – S1P1 receptor antagonists, human, counter-screen for S1P4 antagonist project, cell-based. shares compounds with S1P4 antagonist. cell-based S1P1 antagonist counterscreen, inhibition. inhibition, % at 4.98 µM. hit rate 37% among 520. AID 1564, 2009; in the data active = inhibition above about 40%;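 also: receptor stimulated with S1P near its EC80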
Large screens that a line does not name were inactive (follow-up assays come after a bar, where shown). A selection: hits, their analogues and other compounds. The true share with any hit is near 2.9%.

NS(=O)(=O)c1ccc(CNC(=O)CNC(=O)c2ccc(F)cc2)cc1	none (no result: S1P4 antagonist, S1P3 antagonist, S1P4 agonist, Hsp70 act)
Cc1cc(NC(=O)CCC(=O)N(CC(=O)NC2CCCC2)Cc2cccs2)no1	HSF1 activator inconclusive, S1P4 agonist 33 | S1P4 agonist cf inactive | S1P1 ag inactive
O=C(OCn1ncc(Br)c(Br)c1=O)c1ccccc1Cl	S1P4 antagonist 48, HSF1 inh -74, Hsp70 act 17 (no result: S1P3 antagonist) | Hsp70 act DR active | S1P4 antag cf 115 | S1P1 antag inactive
COc1cc(C(=O)OCC(=O)Nc2cccc(S(=O)(=O)N3CCCC3)c2)ccc1OCC(C)C	none (no result: S1P4 antagonist, S1P3 antagonist, S1P4 agonist, Hsp70 act)
COC(=O)c1ccc2c(c1)C(C)(C)C(/C=C/c1ccccc1O)=[N+]2C	S1P4 antagonist 37, Hsp70 act 8.4 (no result: S1P3 antagonist) | Hsp70 act DR active | S1P4 antag cf 116 | S1P1 antag 82
C#CCNC(=O)C1=C[C@H](C2CCCCC2)[C@@H](CCCO)[C@H](OCC)O1	none
Cc1cc(NS(=O)(=O)c2cn(C)nc2C)no1	none (no result: S1P4 antagonist, S1P3 antagonist, S1P4 agonist, Hsp70 act)
O=C(O)c1cccc(C(=O)c2cccc(C(=O)O)c2)c1	S1P4 agonist 41 | S1P4 agonist cf inactive | S1P1 ag inactive
CC1CCCN(C(=S)Nc2ccc(F)cc2)C1 (stereo unspecified)	none
COc1ccc(NC(=O)CSc2nnc(-c3cccc(O)c3)o2)cc1	none (no result: S1P4 antagonist, S1P3 antagonist, S1P4 agonist, Hsp70 act)
O=[N+]([O-])c1ccccc1CSc1ccccn1	none (no result: Hsp70 act)
Cc1ccc(/C=N/n2c(C3CCCCC3)n[nH]c2=S)s1	S1P4 agonist 21 | S1P4 agonist cf inactive | S1P1 ag inactive
O=S(=O)(CCNCc1cccs1)c1ccc(Cl)cc1	S1P4 agonist 36 (no result: Hsp70 act) | S1P4 agonist cf inactive | S1P1 ag inactive
CC(=O)NCCCc1nc2ccccc2n1Cc1cc(C)ccc1C	none
CC(=O)Nc1cccc(NC(=O)c2ccco2)c1	none
O=C(Nc1ccc(OC(F)(F)F)cc1)c1ccc(S(=O)(=O)N2CCOCC2)o1	none (no result: HSF1 activator, HSF1 inh, Hsp70 act)
O=C(Nc1ccnc(-c2cccnc2)n1)c1ccc(Cl)c(Cl)c1	S1P4 agonist 27 (no result: S1P3 antagonist) | S1P4 agonist cf inactive | S1P1 ag inactive
O=C(CNC(=O)C1COc2ccccc2O1)N/N=C/c1ccc(O)cc1O (stereo unspecified)	none
O=[N+]([O-])c1ccc(/C=N/N2CCCCC2)cc1	none (no result: S1P4 antagonist, S1P3 antagonist, S1P4 agonist, Hsp70 act)
CCCCCCCCNc1nc(Cl)nc(NCCN2CCOCC2)n1	S1P4 agonist 17 | S1P4 agonist cf inactive | S1P1 ag inactive
Oc1ccccc1-c1cc(-c2ccc(F)cc2)n[nH]1	none (no result: S1P4 antagonist, S1P3 antagonist, S1P4 agonist, Hsp70 act)
COc1ccc(S(=O)(=O)/N=C2/C=CC(=O)C(C)=C2C)cc1	none (no result: S1P3 antagonist)
N#CCC(CNc1ncc(C(F)(F)F)cc1Cl)OC(=O)c1cccc(C(F)(F)F)c1 (stereo unspecified)	S1P4 agonist 16 (no result: S1P3 antagonist) | S1P4 agonist cf inactive | S1P1 ag inactive
COc1cccc(CC(=O)OC(C)C(=O)Nc2ncc(Cl)cc2Cl)c1 (stereo unspecified)	none (no result: S1P4 antagonist, S1P3 antagonist, S1P4 agonist, Hsp70 act)
Cn1c(NC(=O)CC(C)(C)C)cc(=O)n(C)c1=O	S1P4 agonist 46 (no result: HSF1 activator, HSF1 inh) | S1P4 agonist cf inactive | S1P1 ag inactive
Cc1cc(C2=NNC(=NC3CC3)SC2)c(C)n1-c1c(C)n(C)n(-c2ccccc2)c1=O	S1P4 agonist 15 | S1P4 agonist cf inactive | S1P1 ag inactive
Cn1c(=NC(=O)c2ccccc2[N+](=O)[O-])sc2cccc(F)c21	S1P4 agonist 11 (no result: Hsp70 act) | S1P4 agonist cf inactive | S1P1 ag inactive
CCOC(=O)N1CCN(C(=O)CCS(=O)(=O)c2ccc3c(c2)CC(C)N3C(=O)CC)CC1 (stereo unspecified)	none (no result: S1P4 antagonist, S1P3 antagonist, S1P4 agonist, Hsp70 act)
COc1ccccc1NC(=O)c1c(NC(=O)c2ccco2)sc2c1CCC2	S1P4 agonist 14 | S1P4 agonist cf inactive | S1P1 ag inactive
CCOC(=O)C1=C(C)NC(=O)NC1c1ccc(N2CCC(c3ccccc3)=N2)cc1 (stereo unspecified)	HSF1 activator 67, S1P4 agonist 15 | S1P4 agonist cf inactive | S1P1 ag inactive
NC(=O)C1CCN(C2CC(=O)N(Cc3cccs3)C2=O)CC1 (stereo unspecified)	S1P4 agonist 28 (no result: S1P3 antagonist) | S1P4 agonist cf inactive | S1P1 ag inactive
COc1cccc(CNc2cccc(C(F)(F)F)c2)c1O	S1P4 agonist 17 | S1P4 agonist cf inactive | S1P1 ag inactive
CCCCS(=O)(=O)/C=C\C=C/S(=O)(=O)CCCC	S1P4 antagonist 99, HSF1 inh -83, Hsp70 act 56 (no result: S1P3 antagonist) | Hsp70 act DR inactive | S1P4 antag cf 117 | S1P1 antag 62
O=C(Cn1nc(-c2ccccc2)ccc1=O)NCC1CCCO1 (stereo unspecified)	none (no result: S1P3 antagonist)
Cn1cccc1C(=O)NC(=O)COC(=O)CNC(=O)CNC(=O)c1ccc(Cl)cc1Cl	S1P4 agonist 22 | S1P4 agonist cf inactive | S1P1 ag inactive
COc1ccc(/C=C/C(=O)c2cc(F)ccc2OC(=O)c2ccccc2OC)cc1OC	S1P4 antagonist 47, HSF1 activator 69, Hsp70 act 9.9 | Hsp70 act DR inactive | S1P4 antag cf 82 | S1P1 antag 99
CC(C)(C)c1ccc(N/N=C(\C#N)S(=O)(=O)C(C)(C)C)cc1	S1P4 agonist 29 | S1P4 agonist cf inactive | S1P1 ag inactive
CCC(=O)N1CCN(c2ccc(NC(=O)c3ccc([N+](=O)[O-])o3)cc2Cl)CC1	S1P4 antagonist 56, HSF1 activator 128, Hsp70 act 43 | Hsp70 act DR inactive | S1P4 antag cf 113 | S1P1 antag 44
CC(C)CCNC(=S)NC1CCCC1	none (no result: S1P3 antagonist)
CCc1ccc2c(c1)/C(=N/OC)C(=O)N2	S1P4 agonist 60 | S1P4 agonist cf inactive | S1P1 ag inactive
